Measured values from PubChem BioAssay (NCATS).
Results filed as inconclusive are left out. Activity calls are given as the source filed them. Unless noted, the call rests on the fitted dose curve; in most records, active means well fitted curve in the direction sought with a large enough effect; inconclusive means small, poorly fitted or top-dose-only effect, or another doubt; inactive means no such curve, though single readings can be large; an effect the other way counts as inactive or inconclusive.

What was measured:
[1] = target: Glucocorticoid receptor (Homo sapiens) (UniProt P04150); experiment: qHTS assay for small molecule agonists of glucocorticoid receptor signaling (AID 588532; active means well fitted curve in the direction sought with a large enough effect in the signal ratio, with a control signal flat; the % refers to the signal ratio;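 further: 100% = dexamethasone at 0.1 µM and 0% = DMSO only wells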); conditions: HeLa MMTV-bla, beta-lactamase ratio, agonist, 18 h; stronger effect = higher value; percent of dexamethasone control, DMSO zero
Chain of Glucocorticoid receptor (Homo sapiens) (P04150 whole entry, looked up): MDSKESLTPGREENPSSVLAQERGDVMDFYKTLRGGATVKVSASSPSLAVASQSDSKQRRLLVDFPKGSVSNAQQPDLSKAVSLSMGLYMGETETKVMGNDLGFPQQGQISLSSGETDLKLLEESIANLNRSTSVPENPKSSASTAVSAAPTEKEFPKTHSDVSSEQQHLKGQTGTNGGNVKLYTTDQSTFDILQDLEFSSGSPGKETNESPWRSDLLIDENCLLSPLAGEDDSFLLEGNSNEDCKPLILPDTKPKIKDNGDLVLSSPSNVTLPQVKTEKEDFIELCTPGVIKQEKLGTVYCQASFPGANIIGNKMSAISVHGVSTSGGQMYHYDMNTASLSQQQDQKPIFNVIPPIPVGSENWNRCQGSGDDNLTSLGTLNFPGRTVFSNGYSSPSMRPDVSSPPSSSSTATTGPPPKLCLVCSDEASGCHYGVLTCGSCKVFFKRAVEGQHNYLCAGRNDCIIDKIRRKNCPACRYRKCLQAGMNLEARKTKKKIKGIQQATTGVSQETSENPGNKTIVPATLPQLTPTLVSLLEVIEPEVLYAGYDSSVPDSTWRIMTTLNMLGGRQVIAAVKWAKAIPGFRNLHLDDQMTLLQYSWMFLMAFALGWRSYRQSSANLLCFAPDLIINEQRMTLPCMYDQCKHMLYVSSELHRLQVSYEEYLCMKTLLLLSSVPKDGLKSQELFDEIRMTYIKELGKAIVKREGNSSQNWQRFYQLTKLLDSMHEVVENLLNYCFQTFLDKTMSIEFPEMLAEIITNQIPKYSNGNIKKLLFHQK
Procedure, shortened: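 MMTV-bla HeLa, beta-lactamase reporter; medium with 1% charcoal/dextran-stripped FBS; cpds up to 92 uM, 18 h, 37 C; CCF4 readout 460/530 nm; Hill fit → EC50, efficacy vs 0.1 uM dexamethasone = 100%.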

[2] = target: Glucocorticoid receptor (Homo sapiens) (UniProt P04150); experiment: qHTS assay for small molecule antagonists of glucocorticoid receptor signaling (AID 588533; active means well fitted inhibition curve with a large enough effect in the signal ratio, with a control signal flat, not every such curve was filed as active; the % refers to the signal ratio;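 further: cells stimulated with 2 nM dexamethasone as agonist; on the % scale 0 is the no-effect control and ±100 the full control effect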); conditions: HeLa MMTV-bla, GRE beta-lactamase ratio, antagonist mode, 18 h; series mostly up to 76.8 µM
Procedure, shortened: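 Antagonist-mode qHTS: compound titrations added to GRE-bla HeLa cells, then dexamethasone 2 nM final; 18 h, 37 C. CCF4 FRET fluorescence normalized to dexamethasone and DMSO; IC50 from Hill fit.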

[3] = qHTS assay for small molecule antagonists of peroxisome proliferator-activated receptor delta signaling (AID 588535); conditions: HEK293T PPARd-UAS-bla, beta-lactamase FRET ratio, 18 h; 460 nm channel;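 further: cells co-treated with a PPAR-delta agonist as stimulator during compound exposure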
Procedure, shortened: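 Compounds tested in titration on PPAR-delta-UAS-bla HEK293T cells grown in charcoal/dextran-stripped serum (2%); beta-lactamase activity read via CCF4 emission at 460 and 530 nm.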

[4] = target: Vitamin D3 receptor (Homo sapiens) (UniProt P11473); experiment: qHTS assay for small molecule antagonists of vitamin D receptor signaling (AID 588541; calls by dose curve;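 further: receptor activated by calcitriol during compound treatment; on the % scale 0 is the no-effect control and ±100 the full control effect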); conditions: HEK293T VDR-UAS-bla, beta-lactamase ratio, antagonist mode; series mostly up to 76.7 µM
Chain of Vitamin D3 receptor (Homo sapiens) (P11473 whole entry, looked up): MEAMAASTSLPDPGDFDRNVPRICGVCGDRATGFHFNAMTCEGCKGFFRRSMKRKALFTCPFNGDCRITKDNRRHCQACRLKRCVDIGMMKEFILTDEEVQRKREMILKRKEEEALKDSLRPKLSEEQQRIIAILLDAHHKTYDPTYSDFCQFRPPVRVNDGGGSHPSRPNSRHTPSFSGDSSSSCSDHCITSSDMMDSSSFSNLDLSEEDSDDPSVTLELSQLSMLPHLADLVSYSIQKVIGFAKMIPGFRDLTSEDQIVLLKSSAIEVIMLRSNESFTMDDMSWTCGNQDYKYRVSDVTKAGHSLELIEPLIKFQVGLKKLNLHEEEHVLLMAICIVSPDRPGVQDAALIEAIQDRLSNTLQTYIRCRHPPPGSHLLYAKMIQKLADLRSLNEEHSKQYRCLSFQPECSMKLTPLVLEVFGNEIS
Procedure, shortened: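 VDR-UAS-bla HEK293T cells (2000/well, 2% charcoal-stripped FBS) were treated with titrated compounds plus 1-alpha,25-dihydroxyvitamin D3 (50 nM or 3 nM final) for 16 h at 37 C. CCF4 beta-lactamase fluorescence was read; Hill fits gave IC50.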

[5] = target: Vitamin D3 receptor (Homo sapiens) (UniProt P11473); experiment: qHTS assay for small molecule agonists of vitamin D receptor signaling (AID 588543; calls by dose curve;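 further: 0% = DMSO basal and 100% = reference agonist control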); conditions: HEK293T VDR-UAS-bla, beta-lactamase ratio, 16 h; series mostly up to 76.8 µM
Procedure, shortened: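 Measured: β-lactamase reporter activity (CCF4, 405 nm excitation, 460/530 nm emission) in HEK293T VDR-UAS-bla cells after 16 h compound exposure at 37 °C. Normalization against 50 nM 1α,25-dihydroxyvitamin D3 and DMSO; Hill-fit EC50.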

[6] = qHTS assay for small molecule agonists of retinoid X receptor alpha signaling (AID 588544; calls by dose curve; further: potency means the concentration at half of the fitted maximal effect;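 on activation: 0% = DMSO basal wells and 100% = reference agonist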); conditions: HEK293T RXRa-UAS-bla, beta-lactamase reporter, 18 h; 530 nm emission
[7] = target: Retinoic acid receptor RXR-alpha (Homo sapiens) (UniProt P19793); experiment: as above; conditions: HEK293T RXRa-UAS-bla, beta-lactamase reporter, 18 h; series mostly up to 76.7 µM
Chain of Retinoic acid receptor RXR-alpha (Homo sapiens) (P19793 whole entry, looked up): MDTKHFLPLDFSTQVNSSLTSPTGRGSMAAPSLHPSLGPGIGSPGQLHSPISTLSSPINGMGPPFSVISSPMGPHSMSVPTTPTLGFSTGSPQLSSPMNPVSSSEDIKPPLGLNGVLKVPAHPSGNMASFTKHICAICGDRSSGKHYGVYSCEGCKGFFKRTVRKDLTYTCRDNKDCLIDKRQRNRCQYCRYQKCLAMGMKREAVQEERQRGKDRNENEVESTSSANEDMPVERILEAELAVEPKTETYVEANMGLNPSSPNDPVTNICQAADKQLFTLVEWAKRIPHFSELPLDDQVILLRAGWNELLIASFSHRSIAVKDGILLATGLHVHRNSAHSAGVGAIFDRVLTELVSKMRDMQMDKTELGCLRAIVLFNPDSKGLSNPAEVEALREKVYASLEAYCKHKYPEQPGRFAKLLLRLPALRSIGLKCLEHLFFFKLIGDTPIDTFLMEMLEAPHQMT

[8] = target: Thyroid hormone receptor beta (Homo sapiens) (UniProt P10828); experiment: qHTS assay for small molecule agonists of thyroid hormone receptor beta signaling (AID 588545; calls by dose curve); conditions: TR-UAS-bla GripTite HEK 293, beta-lactamase ratio, agonist mode, 18 h; series mostly up to 76.7 µM
Chain of Thyroid hormone receptor beta (Homo sapiens) (P10828 whole entry, looked up): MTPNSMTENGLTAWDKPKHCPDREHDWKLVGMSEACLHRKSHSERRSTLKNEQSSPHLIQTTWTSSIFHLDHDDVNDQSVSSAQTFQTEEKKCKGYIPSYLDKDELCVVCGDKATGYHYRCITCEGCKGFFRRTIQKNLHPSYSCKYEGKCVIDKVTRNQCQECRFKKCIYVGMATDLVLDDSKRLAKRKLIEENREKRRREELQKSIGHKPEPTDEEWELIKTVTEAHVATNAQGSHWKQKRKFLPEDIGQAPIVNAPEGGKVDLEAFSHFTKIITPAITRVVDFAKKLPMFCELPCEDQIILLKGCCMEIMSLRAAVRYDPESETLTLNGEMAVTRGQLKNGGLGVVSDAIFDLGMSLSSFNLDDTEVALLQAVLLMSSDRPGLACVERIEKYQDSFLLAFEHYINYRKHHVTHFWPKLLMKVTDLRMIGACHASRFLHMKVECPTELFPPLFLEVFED
Procedure, shortened: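 Cells (2500/well) were seeded, incubated 4 hrs at 37 C, dosed with a compound series, incubated 18 hrs, loaded with CCF4 dye for 2 hrs at RT, then read for fluorescence. Data were scaled between DMSO (0%) and 10 nM T3 (100%).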

[9] = qHTS assay for small molecule antagonists of retinoid X receptor alpha signaling (AID 588546; active means well fitted inhibition curve with a large enough effect in the signal ratio, with a control signal flat, not every such curve was filed as active; the % refers to the signal ratio; further: potency means the concentration at half of the fitted maximal effect;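 on max response: cells stimulated with 9-cis-retinoic acid as agonist; on the % scale 0 is the no-effect control and ±100 the full control effect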); conditions: HEK293T RXRa-UAS-bla, beta-lactamase ratio, antagonist mode; measured here: W530 green channel, cytotoxicity proxy
Procedure, shortened: (§1)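 Beta-lactamase reporter inhibition, read as CCF4 fluorescence ratio (ex 405, em 460/530 nm) after 2 h at RT. HEK293T UAS-bla cells, 2500/well, were stimulated with 9-cis-RA at 500 or 100 nM final alongside test compound for 18 h at 37 C.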

[10] = target: Retinoic acid receptor RXR-alpha (Homo sapiens) (UniProt P19793); experiment: as above; conditions: HEK293T RXRa-UAS-bla, beta-lactamase ratio, antagonist mode
Procedure, shortened: as §1

[11] = qHTS assay for small molecule activators of the p53 signaling pathway (AID 651743; active means well fitted activation curve with a large enough effect in the signal ratio, not every such curve was filed as active; the % refers to the signal ratio; further: % of control where 0% means no effect); conditions: HCT-116 p53RE-bla, beta-lactamase FRET ratio, 16 h; activation: stronger effect = higher value
Procedure, shortened: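 Here HCT-116 cells with an integrated p53-responsive beta-lactamase gene were incubated with compounds (16 hours, 37 C) after a 5-hour plating period; beta-lactamase activity was detected as fluorescence intensity via B/G FRET substrate.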

[12] = qHTS assay for environmental chemicals that activate the Aryl hydrocarbon Receptor (AhR) signaling pathway (AID 651777); conditions: 1A2-DRE human hepatoma cells, luciferase, 24 h; activation: stronger effect = higher value; further: % of control where 0% means no effect; nearly all actives have a fitted effect of over 15% in size
Procedure, shortened: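 Luminescence read-out: One-Glo added for 30 min at RT after 24 hr compound treatment (37 C, 5% CO2) of human hepatoma cells expressing a DRE/CYP1A2 promoter–luciferase reporter; increased signal indicates AhR activation.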

[13] = target: Peroxisome proliferator-activated receptor alpha (Homo sapiens) (UniProt Q07869); experiment: qHTS assay for small molecule agonists of the peroxisome proliferator-activated receptor alpha (PPARalpha) signaling pathway (AID 651778); conditions: PathHunter PPARalpha complementation, chemiluminescence, 6 h; max response: stronger effect = higher value; further: % of control where 0% means no effect
Chain of Peroxisome proliferator-activated receptor alpha (Homo sapiens) (Q07869 whole entry, looked up): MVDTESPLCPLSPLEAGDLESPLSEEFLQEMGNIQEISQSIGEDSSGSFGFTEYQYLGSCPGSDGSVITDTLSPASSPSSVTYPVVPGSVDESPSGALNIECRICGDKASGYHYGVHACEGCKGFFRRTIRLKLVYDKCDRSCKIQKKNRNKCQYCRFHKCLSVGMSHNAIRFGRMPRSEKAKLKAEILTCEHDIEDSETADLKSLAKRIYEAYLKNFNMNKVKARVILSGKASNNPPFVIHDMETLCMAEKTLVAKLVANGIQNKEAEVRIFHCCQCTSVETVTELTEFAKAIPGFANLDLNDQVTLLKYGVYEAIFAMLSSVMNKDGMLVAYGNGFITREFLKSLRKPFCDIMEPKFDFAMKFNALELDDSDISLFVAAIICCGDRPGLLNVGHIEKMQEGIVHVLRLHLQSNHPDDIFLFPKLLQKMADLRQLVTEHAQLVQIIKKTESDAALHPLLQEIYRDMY
Procedure, shortened: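 Cells plated at 2,000/well and held overnight at 37 C, 5% CO2, then compound added by pin tool for 6 hr; after PathHunter detection reagent and 60 min at room temperature, chemiluminescence from enzyme complementation was read.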

[14] = qHTS assay for small molecule agonists of the antioxidant response element (ARE) signaling pathway measured by Nrf2-dependant transcriptional activity (AID 720636; active means well fitted curve in the direction sought with a large enough effect in the repeat runs; an effect the other way counts as inactive or inconclusive; further: % of control where 0% means no effect); conditions: ARE-luc HepG2, Nrf2 luciferase reporter, 16 h; series mostly up to 92.4 µM
Procedure, shortened: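 HepG2 ARE-luc reporter line, 1% dialyzed FBS; 6 hr attachment at 37 C, compound pinned in, 16 hr at 37 C/5% CO2; ONE-Glo, 30 min RT, luminescence read.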

[15] = qHTS assay for small molecule agonists of the antioxidant response element (ARE) signaling pathway measured by Nrf2-dependant transcriptional activity - cell viability counter screen (AID 720653; active means well fitted curve in the direction sought with a large enough effect in the repeat runs; an effect the other way counts as inactive or inconclusive; further: on the % scale 0 is the no-effect control and ±100 the full control effect); conditions: ARE-bla HepG2 viability, CellTiter-Glo ATP luminescence, 16 h; max response: stronger effect = lower value
Procedure, shortened: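 ARE-bla HepG2 cells (2,000/well) rested 5 hrs at 37C/5% CO2, then exposed to compounds in DMSO for 16 hrs. Viability was read in the same wells as intracellular ATP by luminescence, 30 min at room temperature after reagent addition.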

[16] = qHTS assay for cell viability of HEK293 cells (AID 743288); conditions: ATP luminescence (CellTiter-Glo), 18 h; max response: stronger effect = lower value; further: on the % scale 0 is the no-effect control and ±100 the full control effect; nearly all actives have a fitted effect of over 50% in size
Procedure, shortened: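 HEK293, 18 h, 37 C, ATP luminescence. Cells at 2,000/well were allowed at least 5 h to settle before dosing; CellTiter-Glo developed 30 min at RT.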

[17] = qHTS assay for cell viability of the p53RE-bla HCT-116 cell line (AID 743292); conditions: p53RE-bla HCT-116 viability, ATP luminescence, 16 h; series mostly up to 95 µM; further: on the % scale 0 is the no-effect control and ±100 the full control effect; nearly all actives have a fitted effect of over 55% in size
Procedure, shortened: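 Luminescent ATP quantitation (CellTiter-Glo) served as the viability read-out; reagent was added after 16 h compound exposure at 37 C and read after 30 min at room temperature. Cells: p53RE-bla HCT-116, 4,000 per well.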

[18] = qHTS assay for small molecule agonists of the antioxidant response element (ARE) signaling pathway (AID 651741; active means well fitted activation curve with a large enough effect in the signal ratio; the % refers to the signal ratio; further: potency means the concentration at half of the fitted maximal effect; on activation: % of control where 0% means no effect); conditions: HepG2 ARE-bla reporter, beta-lactamase FRET ratio, 16 h; series mostly up to 96 µM
Procedure, shortened: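 Beta-lactamase reporter expression driven by the antioxidant response element in HepG2 cells was detected by fluorescence with LiveBLAzer B/G FRET substrate (2 h, room temperature) following 16 h compound treatment at 37 C.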

[19] = target: Nuclear receptor subfamily 1 group I member 2 (Rattus norvegicus) (UniProt Q9R1A7); experiment: qHTS assay for small molecule activators of the rat pregnane X receptor (rPXR) signaling pathway (AID 651751; call rule not given here; further: 0% is about no effect); conditions: rPXR reporter cells, luciferase (One-Glo), 24 h
Chain of Nuclear receptor subfamily 1 group I member 2 (Rattus norvegicus) (Q9R1A7 whole entry, looked up): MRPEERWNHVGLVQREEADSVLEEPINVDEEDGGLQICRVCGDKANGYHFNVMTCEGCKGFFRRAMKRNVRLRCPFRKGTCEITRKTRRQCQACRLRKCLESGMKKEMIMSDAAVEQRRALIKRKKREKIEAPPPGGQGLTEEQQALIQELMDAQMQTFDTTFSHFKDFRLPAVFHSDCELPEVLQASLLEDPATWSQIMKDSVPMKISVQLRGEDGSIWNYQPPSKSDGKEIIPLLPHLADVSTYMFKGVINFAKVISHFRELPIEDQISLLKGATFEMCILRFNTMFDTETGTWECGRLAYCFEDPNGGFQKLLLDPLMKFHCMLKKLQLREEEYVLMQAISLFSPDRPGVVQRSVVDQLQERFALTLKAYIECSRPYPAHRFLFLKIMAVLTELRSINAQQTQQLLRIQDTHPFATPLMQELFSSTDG

[20] = qHTS assay for small molecule activators of the human pregnane X receptor (PXR) signaling pathway (AID 720659; call rule not given here; further: 0% is about no effect); conditions: DPX-2 HepG2 CYP3A4-luciferase, 24 h; series mostly up to 92.3 µM

CC(=O)c1c(C)c([N+](=O)[O-])c(C(C)(C)C)c([N+](=O)[O-])c1C
inactive: activation [1] 3.65% | Potency [2] | Potency [4] | outcome [5] | Potency [8] | max response [10] -4.43% | activation [11] 6.99% | activation [12] 0.439% | max response [13] 8.73% | Potency [14] | max response [15] -1.24% | max response [16] -8.24% | Potency [17]
active: Potency [7] 28.2 µM
-16.8%: max response [3]
-24%: max response [9]
-17.8%: max response [6]

CCCCCCCCCCCC[N+](C)(C)C
-26.8%: max response [3]
active: Potency [10] 17.8 µM | Potency [18] 19.3 µM
5.9%: max response [9]
inactive: activation [1] -4.8% | Potency [2] | Potency [4] | outcome [5] | Potency [8] | activation [11] 12.8% | activation [12] 9.5% | max response [13] -0.842% | Potency [14] | max response [15] -23.2% | max response [16] -25.6% | Potency [17] | max response [19] -11.2% | outcome [20]

COCCOCCOCCO
inactive: activation [1] 2.13% | Potency [2] | outcome [5] | Potency [7] | max response [10] 3.15% | activation [11] 13.1% | activation [12] -0.0316% | max response [13] 0.508% | Potency [14] | max response [15] -1.82% | Potency [17] | max response [19] 1.8% | outcome [20]
-11.8%: max response [6]
7.14%: max response [3]
-2.04%: max response [9]

CCCCCCCCCCCCN
-2.37%: max response [9]
inactive: activation [1] -4.12% | Potency [2] | Potency [7] | max response [10] 5.24% | Potency [18] | activation [11] -7.19% | activation [12] -1.22% | max response [13] -0.939% | Potency [14] | max response [15] -1.6% | max response [16] -1.85% | Potency [17] | max response [19] 0.146% | outcome [20]
7.66%: max response [6]
-18.4%: max response [3]

CCCCCCCCCCCCCCN(C)C
inactive: activation [1] 12.5% | Potency [2] | Potency [4] | outcome [5] | Potency [7] | Potency [8] | max response [10] -14.8% | Potency [18] | activation [11] 5.52% | Potency [14] | max response [15] -6.77% | max response [16] -20.2% | Potency [17] | max response [19] -1.42% | outcome [20]
-17%: max response [6]
-0.764%: max response [9]

CCOC(=O)C(C)Oc1ccc(Oc2nc3ccc(Cl)cc3o2)cc1 (stereo not drawn)
11.3%: max response [6]
inactive: activation [1] 19.6% | Potency [2] | Potency [4] | outcome [5] | Potency [7] | activation [11] -9.4% | max response [13] 26% | max response [15] 6.64% | max response [16] 2.68% | max response [19] -9.57% | outcome [20]
-2.48%: max response [3]
